# Out of some 310,000 compounds screened, about 3,900 (1.3%) were called active.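 How the source made its calls: active means compounds whose thallium flux B-score, printed positive for inhibition, exceeds three library SD while starting fluorescence stays within three; inactive means the rest.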 Only a selection was taken, and actives are over-represented in it overall.
# Biological target: Potassium voltage-gated channel subfamily KQT member 1 (Homo sapiens) (UniProt P51787)
# Assay: inhibitors of human KCNQ1 channel, primary screen, cell-based, thallium flux, high-throughput (AID 2642);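 further: channel opened by potassium depolarization with thallium stimulus after 20 min compound exposure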
# Details: CHO-K1 KCNQ1, FluxOR thallium flux fluorescence, at 10 µM; active compounds read high
# Sequence of Potassium voltage-gated channel subfamily KQT member 1 (Homo sapiens) (P51787 whole entry, looked up): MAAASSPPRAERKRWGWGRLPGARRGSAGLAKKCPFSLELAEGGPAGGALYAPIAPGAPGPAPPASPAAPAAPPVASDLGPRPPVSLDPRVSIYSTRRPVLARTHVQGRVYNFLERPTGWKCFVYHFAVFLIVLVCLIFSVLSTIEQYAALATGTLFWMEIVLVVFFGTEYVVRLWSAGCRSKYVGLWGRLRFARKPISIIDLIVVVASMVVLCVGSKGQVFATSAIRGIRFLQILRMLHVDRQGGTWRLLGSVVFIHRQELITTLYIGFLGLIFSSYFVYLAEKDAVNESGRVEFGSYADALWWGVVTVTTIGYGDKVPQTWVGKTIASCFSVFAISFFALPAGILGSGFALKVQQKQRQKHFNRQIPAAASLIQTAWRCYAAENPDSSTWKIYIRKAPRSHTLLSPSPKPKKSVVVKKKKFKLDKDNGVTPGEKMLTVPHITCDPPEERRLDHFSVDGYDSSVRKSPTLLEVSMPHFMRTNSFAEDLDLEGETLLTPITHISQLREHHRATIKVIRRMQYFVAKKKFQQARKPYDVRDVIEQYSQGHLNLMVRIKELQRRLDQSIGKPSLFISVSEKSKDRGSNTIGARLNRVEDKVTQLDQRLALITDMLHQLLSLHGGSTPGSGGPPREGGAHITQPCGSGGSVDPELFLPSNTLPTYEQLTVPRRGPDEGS
row,SMILES,B-score
1,CCCC(=O)N1CCN(c2nnc(-c3ccc(C)cc3)c3ccccc23)CC1,7 (active)
2,Cc1cc(C)nc(S/C=C/C(=O)c2ccccc2)n1,inactive
3,CCOc1ccc(CN2CCN(Cc3c[nH]c4ccccc34)CC2)cc1,12 (active)
4,Cc1occc(=O)c1OCc1ccc(F)cc1,inactive
5,CCCCn1ccnc1C(=O)c1cccc(S(=O)(=O)N2c3ccccc3CC2C)c1 (configuration not stated),6 (active)
6,Cc1c(Cl)cccc1NC(=O)NCCCN1CCCC1=O,inactive
7,COc1ccccc1C(=O)NC(=S)NC12CC3CC(CC(C3)C1)C2,inactive
8,COc1ccc2[nH]c(=O)c(C3c4cc(OC)c(OC)cc4CCN3C(=O)c3ccco3)cc2c1 (configuration not stated),inactive
9,CCOC(=O)C(C)Sc1nc2ccccc2c(=O)n1CC1CCCCC1 (configuration not stated),7 (active)
10,Cc1ccccc1C(=O)NNC(=O)CN1C(=O)c2ccccc2C1=O,inactive
11,CC(=O)NCCC(=O)Nc1nc(-c2ccc3c(c2)OCCO3)cs1,inactive
12,COc1ccc(C(CNC(=O)c2cccc(NS(=O)(=O)c3ccc(C)c(F)c3)c2)N2CCCC2)cc1 (configuration not stated),8 (active)
13,COc1cccc(C2CC(c3ccccc3)=NN2S(=O)(=O)c2ccccc2)c1OC (configuration not stated),inactive
14,Cc1cc(=O)oc2cc(OCC(=O)N3CCN(c4ccc(F)cc4)CC3)c(Cl)cc12,inactive
15,COc1cc(C(=O)NCC(=O)N2CC=C(c3ccccc3)CC2)cc(OC)c1OC,inactive
16,Fc1ccc(/C=N/n2c(COc3ccccc3)n[nH]c2=S)cc1,inactive
17,Cn1nc(-c2ccccc2)c(CSc2cccc(Cl)c2)c1Cl,6 (active)
18,CC(C)(C)NC(=O)CN(Cc1cccs1)C(=O)CNS(=O)(=O)c1ccccc1,inactive
19,Cc1ccc(NS(=O)(=O)c2ccc(C(C)(C)C)cc2)cn1,inactive
20,CC1(C)CC(=O)C=C(N2CCCC2)C1,inactive
21,COc1ccc(NC(=O)c2oc3ccc(S(=O)(=O)N4CCOCC4)cc3c2C)cc1,inactive
22,CC1CCN(C(=S)NC(=O)c2ccccc2Br)CC1,inactive

row,SMILES,B-score
1,O=C(Nn1c(-c2ccccc2)nc2ccccc2c1=O)c1ccc([N+](=O)[O-])cc1,inactive
2,Cc1cc(CNC(=O)c2cccc([N+](=O)[O-])c2)c2ccccc2n1,inactive
3,COc1ccc(S(=O)(=O)N2CCN(C)CC2)c(C)c1,inactive
4,CC1=C(C(N)=O)C(c2sccc2C)n2nnnc2N1 (configuration not stated),inactive
5,FC(F)(F)c1cccc(NC(=S)Nc2cccc(Cl)c2)c1,18 (active)
6,CC(C)NS(=O)(=O)c1ccc(NC(=O)C2CCCCC2)cc1,inactive
7,Cc1cc(-c2ccc(C)c(S(=O)(=O)Nc3ccc(S(N)(=O)=O)cc3)c2)on1,inactive
8,CC1C(=O)Nc2ccc(S(=O)(=O)N3CCN(c4ccccc4F)CC3)cc2NC1=O (configuration not stated),inactive
9,CC(=O)N1c2ccc(S(=O)(=O)N3CCCC(C(=O)NCc4ccc(Cl)cc4)C3)cc2CC1C (configuration not stated),inactive
10,CN(C)Cc1ccccc1C1(O)c2ccccc2CSc2ccccc21 (configuration not stated),7 (active)
11,O=C1C2C3C=CC(C4CC34)C2C(=O)N1c1nccs1 (configuration not stated),inactive
12,CCC(C)(C)NC(=O)/C=C/c1cc(OC)c(OC)c(S(=O)(=O)N2CCc3ccccc32)c1,inactive
13,CCOc1ccc(S(=O)(=O)N2CCN(C(=S)NCC3CCCO3)CC2)cc1 (configuration not stated),inactive
14,Cc1ccc2c(c1)N(CCCC(=O)NCc1cccnc1)C(=O)CO2,inactive
15,COc1ccc(/C=C2\SC(=O)N(CCC(=O)NCCCn3ccnc3)C2=O)cc1,inactive
16,CCOC(=O)c1sc(NC(=O)CSc2ncccn2)c(C#N)c1C,inactive
17,COC(=O)c1ccc(/C=C2/C(=O)Oc3ccccc32)cc1,inactive
18,CC[C@@]12C(=O)N(c3ccccc3)C(=O)N1[C@H](c1ccc(Br)cc1)[C@@H]1C(=O)N(C(C)(C)C)C(=O)[C@@H]12,inactive
19,O=C(NCCc1ccccc1)c1ccc2c(c1)N(Cc1ccccc1)CCS2,10 (active)
20,CCOC(=O)c1oc2ccccc2c1NC(=O)c1cccs1,inactive
21,COc1ccc(C2CC(c3cccs3)=NN2c2ccc(F)cc2)cc1OC (configuration not stated),inactive
22,CC(NCC(=O)Nc1cc(Cl)cc(Cl)c1)c1ccccc1 (configuration not stated),inactive

row,SMILES,B-score
1,CC(C)C(=O)Nc1ccc2c(c1)oc1ccccc12,inactive
2,CN(C)C(=O)c1ccc2c(c1)C1C3CCC(C3)C1C(c1ccccc1)N2 (configuration not stated),6 (active)
3,Cc1onc(-c2ccccc2)c1C(=O)NNC(=S)NC(=O)c1ccc(F)cc1,inactive
4,CCc1ccccc1NC(=O)c1ccc2snnc2c1,inactive
5,Cc1cc(O)ccc1NC1=CC(=O)CC(C)(C)C1,inactive
6,CC(/C=C/c1ccccc1)=N\NC(=O)C1CC1(C)c1ccccc1 (configuration not stated),9 (active)
7,COC(=O)c1ccc(CN2CCCC(C(=O)Nc3cccc(-n4cnnn4)c3)C2)cc1 (configuration not stated),inactive
8,CCOC(=O)N1CCN(c2c(NCCCN3CCCC(C)C3)c(=O)c2=O)CC1 (configuration not stated),inactive
9,COc1ccc(Cl)cc1NC(=O)C(C)N1CCc2ccccc21 (configuration not stated),7 (active)
10,O=C(NCc1ccccc1Cl)C1CCN(S(=O)(=O)c2cccc3nonc23)CC1,inactive
11,CCN(C(=O)COC(=O)c1sccc1C)c1c(N)n(Cc2ccccc2)c(=O)[nH]c1=O,inactive
12,CC(C)[C@H](NC(=O)N1CCn2c1nc1ccccc12)C(=O)NCCc1ccccc1,inactive
13,O=C(N/N=C/c1c[nH]c2ccccc12)c1ccccc1O,inactive
14,O=C(N/N=C/c1cc([N+](=O)[O-])ccc1O)/C(=C\c1cccs1)NC(=O)c1ccccc1,inactive
15,O=C(c1cc(-c2ccco2)nc2ccccc12)N(Cc1nnc(-c2ccc(Cl)cc2)o1)C1CC1,inactive
16,CCC/C=C(\CCC)C(NC(=O)Cc1ccccc1)c1ccc(C(=O)OC)cc1 (configuration not stated),inactive
17,NS(=O)(=O)c1cc2c(cc1Cl)NC(C(Cl)Cl)NS2(=O)=O (configuration not stated),inactive
18,O=C1CCCN1CCCNC(=S)Nc1ccc(F)c(Cl)c1,7 (active)
19,COc1ccc(CNC(=O)c2c[nH]c3c(OC)cc(OC)cc3c2=O)cc1,inactive
20,NS(=O)(=O)c1ccc(NC(=S)NC(=O)c2cccc(Br)c2)cc1,inactive
21,CCC(=O)NC(Nc1nc2ccc(C)cc2s1)(C(=O)OC)C(F)(F)F (configuration not stated),inactive
22,CC1CCC(NC(=O)C2c3ccccc3C(=O)N2Cc2ccc3c(c2)OCO3)CC1 (configuration not stated),inactive

row,SMILES,B-score
1,COc1cccc(N(CC(=O)NC2CCCC2)C(=O)Cn2nnc(-c3ccc(C)o3)n2)c1,inactive
2,COc1ccc(C2=NOC(Cn3nc(C(=O)NCc4ccc5c(c4)OCO5)cc3-c3ccccc3)C2)cc1 (configuration not stated),inactive
3,CCc1cc(C(c2ccccc2OC)N2CCOCC2)c(NC(=O)c2ccccc2)s1 (configuration not stated),7 (active)
4,CCCCCCCC[n+]1cccc(C(=O)N2c3c(nc(N)[nH]c3=O)NC(C)C2C)c1 (configuration not stated),inactive
5,CN(C)CCCN1C(=O)CSC1c1ccc([N+](=O)[O-])cc1 (configuration not stated),inactive
6,CCN(Cc1nc2ccccc2c(=O)[nH]1)Cc1cc(=O)oc2cc(C)c(C)cc12,inactive
7,COc1ccc(N(C)S(=O)(=O)c2ccc3c(c2)CC(C)N3C(=O)C2CC2)c(OC)c1 (configuration not stated),inactive
8,C[n+]1ccc(/C=C/c2c[nH]c3ccccc23)cc1,13 (active)
9,CC(=O)N/N=C/c1cc2c(cc1[N+](=O)[O-])OCO2,inactive
10,Cc1cc(Br)ccc1NC(=O)c1sc2ncn(CC(=O)N3CCN(c4ccccn4)CC3)c(=O)c2c1C,inactive
11,CC1Cc2ccccc2N1S(=O)(=O)c1c(N)n(C)c(=O)n(C)c1=O (configuration not stated),inactive
12,O=C(NCC1CCCO1)c1cc(-c2ccccc2)nc2ccccc12 (configuration not stated),inactive
13,Cc1ccc(OCCCCN2CCCCC2)c(Br)c1,inactive
14,O=[N+]([O-])c1cc(Br)c(O)c(/C=N/Nc2nc3ccccc3s2)c1,12 (active)
15,Cc1ccccc1NC(=O)c1cc(S(=O)(=O)Nc2cccc(C(=O)O)c2)ccc1Cl,inactive
16,CCCCOc1ccc(C(=O)NCC(=O)OCC(=O)N2CCN(S(=O)(=O)c3ccc(C)cc3C)CC2)cc1,inactive
17,CCOc1ccc(C(CCc2ccccc2)NC(=O)c2ccc(OC)c(OC)c2)cc1OCC (configuration not stated),inactive
18,CCOc1cc(NC(=S)NCCCN(C)C)c(OCC)cc1NC(=O)C1CC1,inactive
19,CCCCN(C)CCNC(=O)C1CCCN(S(=O)(=O)c2cccc3nsnc23)C1 (configuration not stated),inactive
20,O=C(O)CCCn1c(=O)c2cccn2c2ccc(F)cc21,inactive
21,N#CC1=C(SCc2ccc(C#N)cc2)N=C(N)C(c2nc(-c3ccccc3)cs2)C12CCCCC2 (configuration not stated),6 (active)
22,Oc1ccccc1C1=NN(c2ccccc2)C(c2ccccc2)C1 (configuration not stated),7 (active)

row,SMILES,B-score
1,COc1cc(NC(=S)NCc2ccco2)c(OC)cc1Cl,inactive
2,Cc1csc(NC(=S)Nc2cccc(Cl)c2)n1,inactive
3,Cc1cc(C)n2nc(C(=O)OC(C)C(=O)c3cc(C)c(C)cc3C)nc2n1 (configuration not stated),inactive
4,CN1CCN(C2=NCCO2)CC1,inactive
5,Cc1cc(C=O)c(C)n1-c1ccc(NC2CCCCC2)c([N+](=O)[O-])c1,14 (active)
6,Cc1ccccc1OCC(=O)Nc1ccc(S(=O)(=O)N2CCOCC2)cc1,inactive
7,Cc1ccc(-c2csc(NC(=O)C3=COCCO3)n2)cc1C,12 (active)
8,S=C(NCCc1ccccc1)Nc1ccccc1,inactive
9,O=C(Nc1ccccc1N1CCN(C(=O)c2ccccc2)CC1)c1ccco1,inactive
10,Cc1cc(C)cc(NC(=S)NCc2ccc(F)cc2)c1,inactive
11,O=C1c2ccccc2C(=O)c2c1cccc2N1CCN(Cc2ccccc2)CC1,6 (active)
12,O=c1c(-c2ccccc2)coc2c(CN3CCOCC3)c(O)ccc12,inactive
13,COc1ccc(C)cc1NC(=O)CCC(=O)Nc1nnc(C(F)(F)F)s1,inactive
14,O=C(/C=C/c1ccc(F)cc1)Nc1cccc(S(=O)(=O)Nc2cccc(C(F)(F)F)c2)c1,inactive
15,c1ccc(-c2nnc(N3CCOCC3)c3ccccc23)cc1,inactive
16,N#Cc1ccc(C(=O)Nc2nc(-c3cccs3)c(C(=O)C(F)(F)F)s2)cc1,inactive
17,Cn1nc(C(F)(F)F)cc1-c1ccc(/C=C(\C#N)C(=O)c2cccc(C(F)(F)F)c2)s1,8 (active)
18,CCOC(=O)c1sc(=NC(=O)c2ccc(Br)cc2)n(C)c1C,inactive
19,Cc1cccc(NC(=S)NCc2ccc3[nH]c4c(c3c2)CCCC4)c1,6 (active)

# — PubChem BioAssay AID2642 (Johns Hopkins Ion Channel Center, 2010)
